Bioassay records from PubChem BioAssay.
Pf Dd2 growth: inhibitors of Plasmodium falciparum Dd2 growth; AID 1347417; Potency, µM (series often up to 28.9 µM), without a hit: at the highest dose activity, negative = inhibition, actives largely listed as inhibitors; 4.3% of 120,000 active; P. falciparum Dd2 growth, SYBR Green, 72 h; active means well fitted inhibition curve with a large enough effect;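 further: plate controls were DMSO vehicle for no effect and reference drug for full effect; nearly all actives have a fitted effect of over 65% in size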
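Infected erythrocytes (Dd2, 0.3% parasitemia, 2.5% hematocrit final) are added to compound in RPMI-1640/Albumax II medium, grown 72 h at 37C in low oxygen, then lysed with saponin/Triton-X containing SYBR Green and read by fluorescence.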
Starred values were filed as active, the others as inactive; i = inactive; [ ] = another dose, or the depositor's remark. Shown is part of a subset that was picked to be rich in hits. Potency means the concentration at half of the fitted maximal effect.

SMILES	Pf Dd2 growth
Cn1cc(CC(=O)N2CCCc3ncc(C(=O)NCc4ccoc4)cc32)c2ccccc21	i
CCOc1ccc2c(c1)c(=O)c(S(=O)(=O)c1ccc(Cl)cc1)cn2Cc1ccccc1C	12.6µM*
CC1=C(C(N)=O)C(c2ccc(C(C)C)cc2)n2nc(SCc3ccccc3F)nc2N1 (stereo not given)	7.3%
CCN1CCC(N(Cc2ccc3c(c2)OCO3)C(=O)Nc2cccc(C)c2C)CC1	18.4%
O=C(NC1CCN(c2cc(-c3ccc(Cl)cc3)[nH]n2)C1)c1ccccc1Br (stereo not given)	i
COc1ccc(-c2cc(N3CCC(NC(=O)c4ccc(F)cc4Cl)CC3)n[nH]2)cc1	i
COCc1cc(C[C@@H]2CC[C@H](O)[C@@H](CNC3CCN(C)CC3)O2)no1	28.4%[44.1 µM]
COC(=O)CNC(=O)c1nc(-c2ccc(Cl)cc2Cl)c2ccccn12	21.3%
COc1ccc(Br)c2c1-c1nc(NC(=O)c3ccc(F)cc3)sc1C2	2.82µM*
CC[C@@H]1[C@@H](NC(=O)C2(c3ccc(S(C)(=O)=O)cc3)CCC2)[C@@H]2CCO[C@H]12	8.91µM*
CN1CCC([C@@H]2CN(C(=O)c3nn(C)c4ccccc34)C[C@H]2C(N)=O)CC1	3.1%
O=C(CC1=CCCCC1)N1C[C@@H](COCC2CC2)[C@H](c2ccncc2)C1	-19.1%
CCNC(=O)N[C@@H]1C=C[C@@H](c2c(C)nn(-c3ccc(C(F)(F)F)cc3)c2C)C1	4.47µM*
COc1ccc(NC(=O)N2CCc3c(C(=O)NCCCN4CCCC4=O)cccc32)cc1	i
COCCN1C[C@H]2CN(C(=O)c3ccc4c(c3)OCO4)CCN2C1=O	-12.1%[44.1 µM]
Cc1ccc(-c2cnc([C@@H]3COCCN3Cc3cnc[nH]3)[nH]2)cc1	i
CCN(CC)C1(Cc2cc(COC)on2)COC1	36.3%[44.1 µM]
Cc1nc([C@@H]2CN(S(=O)(=O)c3ccc4c(c3)CCC4)C[C@H]2C(N)=O)n[nH]1	-14.9%
CCOc1ccc(CN2C(=O)c3ccccc3Sc3ccc(C(=O)OC)cc32)cc1	15.9%
CC(C)NC(=O)c1ccc(-n2c(-c3ccccc3)cc3c2CCCCC3)cc1	-19.8%
COC(=O)c1ccc2c(c1)sc(=NC(=O)c1ccc(S(=O)(=O)N3CCCCC3)cc1)n2C	2.2%
O=C(NC1CC1)c1c[nH]c2cccnc12	-2.9%[44.1 µM]
CCOC(=O)c1nc(Nc2ccc(C(=O)OC(C)C)cc2)c2ccccc2n1	3.16µM*
Cc1cnc(CCNC(=O)c2n[nH]c(=O)c3ccccc23)n1C1CCCCC1	7.94µM*
Cc1ccc(C)c(NC(=O)Cn2ccn3nc(-c4ccccc4)c(CO)c3c2=O)c1	-5.7%
SMILES	Pf Dd2 growth
Cn1c(CN2CCN(c3cnccn3)CC2)nnc1C1CC(N)C1 (stereo not given)	-3.8%
COc1ccccc1-c1ccc2ncc(Nc3ccc(C(N)=O)cc3)n2n1	i
COCCN1C[C@H]2CN(C(=O)c3ccccc3OC)CCN2C1=O	17.9%[44.1 µM]
COCC[C@]1(O)CCN(C(=O)c2ccc(Cl)cc2F)C[C@H]1C	-14.3%
CC(C)(C)OC(=O)N1CC(NCc2ccccn2)C1	-1.5%[44.1 µM]
Cc1nc(N2CCC(NC(=O)c3ccc(F)cc3Cl)CC2)cc(C(F)(F)F)n1	i
COc1ccccc1NC(=O)C1CCCN(c2nnc(C)c3c(C)n(-c4ccccc4)nc23)C1 (stereo not given)	-5.1%
COc1cc(OC)c(N(C)C(=O)c2cc3c(s2)-c2ccccc2OC3)cc1Cl	8.91µM*
COc1ccc(CN2C[C@H]3CN(Cc4ccc(Cl)cc4)CCN3C2=O)cc1	11.3%[44.1 µM]
CC1=C(C(=O)Nc2ccc(C)cc2C)C(c2cccs2)n2nc(SCc3cccc(C)c3)nc2N1 (stereo not given)	-6.8%
CCc1c(C)sc2c1CCN(Cc1ccc(F)cc1)C2c1ccccc1 (stereo not given)	3.16µM*
CCn1ncc(N2CCC(NC(=O)c3cccs3)CC2)cc1=O	-8.2%
Cc1cc(C(=O)N[C@@H]2C[C@H](Cn3cc(C4CC4)nn3)[C@@H](O)[C@H]2O)no1	3.2%[44.1 µM]
CC(C)(C)c1ccc(-c2nc(SCCCOc3ccccc3)n3[nH]c(=O)cc3n2)cc1	10µM*
O=C(C1CCOCC1)N1CCCC1c1nc(C2CCOCC2)no1 (stereo not given)	48.7%
Cc1cc(C)cc(OCC(=O)Nc2ccc(-c3nc4ncccc4o3)cc2C)c1	-23.4%
Cc1ccc(C(=O)N2CCCC(c3nn(-c4ccccc4)c(=O)[nH]3)C2)cc1 (stereo not given)	i
O=C(Cc1c[nH]c2ncc(-c3ccc(Oc4ccccc4)cc3)cc12)N1CCOCC1	-3.3%[44.1 µM]
O=C1NCCCCCN(C(=O)CCCc2ccccc2)[C@H]2CCCC[C@@H]12	-24.9%
Cc1nc(-c2ccccc2)n(CC(=O)Nc2ccc(F)c(Cl)c2)c(=O)c1CCO	8.91µM*
CC(=O)N1CCc2cc(Br)cc(S(=O)(=O)N3CCC(C(=O)Nc4ccc(C(C)C)cc4)CC3)c21	10µM*
O=c1n(-c2cccc(Cl)c2)nc2n1CCN([S+](=O)([O-])c1ccccc1)C2	-4.3%
O=C1CCN(C(=O)C2CCN(S(=O)(=O)Cc3cccc(F)c3)CC2)CCCCCCN1	-19.9%
Cc1ccc(NC(=O)Cn2c(=O)n(Cc3ccco3)c(=O)c3ccccc32)c(C)c1	-2.1%
O=C(c1cccc(F)c1)N1CCOC[C@H](Oc2cccnc2)C1	9.9%[44.1 µM]
SMILES	Pf Dd2 growth
CCc1ccccc1NC(=O)Cn1c(N(C)Cc2ccccc2)nc(C)cc1=O	-7.7%
c1ccc(-c2cnc([C@@H]3COCCN3Cc3cccnc3)[nH]2)cc1	11.9%[44.1 µM]
COc1ccc(CNC(=O)CC[C@]23CC[C@](C)(O)C[C@H]2C(C)(C)C[C@@H]3NC(=O)c2cccs2)cc1	i
O=C(NCc1ccc(F)cc1)c1ccc2c(c1)N(Cc1ccc(F)cc1Cl)C(=O)CS2	i
CCN1c2cc(C(=O)Nc3ccc(C)c(Cl)c3)ccc2C(=O)N2CCCC21 (stereo not given)	-22.3%
Cc1cc(C)cc(NC(=O)Cn2c(=O)n(CC(=O)NCCc3ccccc3)c(=O)c3ccccc32)c1	6.2%
Cc1ccc(NC(=O)c2nc(S(C)(=O)=O)ncc2N(Cc2ccc(C(C)(C)C)cc2)Cc2ccco2)cc1C	7.08µM*
COc1cc(Cl)ccc1OCc1nc2c(n1Cc1ccccc1)C(=O)N(Cc1ccccc1C#N)CCN2	-8.8%
CC1(C)[C@H](Cc2cc(CO)on2)C[C@@H]1NC(=O)c1ccco1	1.1%[44.1 µM]
CNC(=O)[C@@H]1CN(C(=O)COc2ccc(Cl)cc2C)C[C@H]1CO	10.8%
O=C(N[C@H]1C[C@H]2C(=O)Nc3ccccc3C(=O)N2C1)c1cccnc1	15.3%[44.1 µM]
O=C(NCc1nnc2c(-c3nc(C4CC4)no3)cccn12)c1cc(F)ccc1F	-23.2%
Cn1ncc2c(C(=O)NCc3cccnc3)cc(-c3ccc(Cl)cc3Cl)nc21	i
CCCc1noc(-c2cccn3c(CNC(=O)c4ccc(C)cc4)nnc23)n1	12.6µM*
Cn1c(=O)c2c(ncn2CC(=O)N2CCC(CCOc3ccc(F)cc3)C2)n(C)c1=O (stereo not given)	-7.5%
